In all, about 52,000 compounds went through this assay and about 4,300 (8.3%) were called active. The sample holds actives, similar compounds and a random draw of the others, so the mix is not that of the screen. A number with no mark means an inactive call. No stated cut-off is given here; in the data, active means survival mostly below about 52% (no sharp cut-off); inactive means mostly above about 56%.
What follows are compounds tested on DeltatarO mutant (assay: S. aureus survival, RN4220 and DeltatarO strains – OD600, teichoic acid synthesis inhibitors, primary screen (AID 463173)). Settings: S. aureus RN4220 wild type/DeltatarO growth, OD600, 18 h, stronger effect = lower value, screened at 18.75 µg/mL (by protocol).
Compound `CCOc1ccc(-n2ccnc2SCC(=O)Nc2cccc3ccccc23)cc1` has a survival of 68%. With `O=c1c2sccc2n(Cc2cc(=O)n3ccccc3n2)c(=O)n1-c1cccc(C(F)(F)F)c1` the survival was 52%. For `CCOC(=O)c1c(Oc2ccc(C(=O)OC)cc2)nnc(-c2ccccc2)c1-c1ccccc1`, the survival was 74%. Work on `Cc1cccn2c(=O)cc(COc3ccc(NC(=O)COc4ccc(F)cc4)cc3)nc12` yielded a survival of 89%. `Cc1nc(-c2ccc(C)c(N3CCN(C(=O)Nc4cccc(Cl)c4C)CC3)c2)no1` showed a survival of 88%. For `Cc1ccc2[nH]cc(C(c3ccccc3)c3ccc(C)s3)c2c1` (stereo unspecified), the survival was 25% (active). `O=c1c2oc3ccccc3c2n(Cc2ccccc2F)c(=O)n1Cc1ccco1` gave a survival of 77%. `COc1cc(OC)c(NC(=O)CCc2c(C)nc3ncnn3c2C)cc1Cl` showed a survival of 97%. For `COc1ccc(-n2ccnc(NCc3ccccc3Cl)c2=O)cc1OC`, the survival was 81%. `CN1CCc2nc3sc(C(=O)Nc4ccccc4C(F)(F)F)c(N)c3cc2C1` showed a survival of 150%. `Cc1cccc(CCNC(=O)c2ccc3c(c2)nc2n3CCCCC2)c1` showed a survival of 77%. For `CCc1cccc(CC)c1N(COC)C(=O)Cn1c(CC)nc2ccccc21`, the survival was 69%. `CC(C)(C)c1ccc(-c2nc(S(=O)(=O)c3ccccc3)c(N3CCOCC3)o2)cc1` was tested, and the survival was 37% (active). `Cn1c(SCC#N)nc2c(c1=O)C1(CCCCC1)Cc1ccccc1-2` was tested, and the survival was 103%. `COc1cccc2sc(N(Cc3cccnc3)C(=O)c3ccc4c(c3)OCCO4)nc12` showed a survival of 72%. `CCOc1ccc(CCNC(=O)C2CCN(C(=O)N3CC(CC)Oc4ccc(C)cc43)CC2)cc1` (stereo unspecified) showed a survival of 63%. In the case of `Cc1ccc2c(c1)sc1nc(=O)n(-c3ccc(Cl)cc3)c(=O)n12`, the survival is reported as 59%. `COc1cc(NC(=O)c2ccc(-n3cnc4cccnc43)cc2)cc(OC)c1` gave a survival of 55%. Work on `CCSc1nc(=O)c2c(n1C)NC(=O)CC2c1ccc(O)cc1OC` (stereo unspecified) yielded a survival of 57%. In the case of `O=C(Nc1cccc(Cl)c1)c1ccc2c(c1)CCN2S(=O)(=O)c1ccccc1`, the survival is reported as 41% (active). Compound `O=C(Nc1ccc(Cl)cc1)c1cc2nc(-c3ccc4c(c3)OCO4)cc(C(F)(F)F)n2n1` has a survival of 83%. Compound `COc1cc2oc(=O)c(CC(=O)NCc3ccc(OC)c(OC)c3)c(C)c2cc1Cl` has a survival of 71%. With `COc1ccccc1C(=O)NC(=O)Nc1ccc(-c2cc(C(F)(F)F)nn2-c2ccccc2)cc1` the survival was 30% (active). In the case of `Cc1nn(CC(=O)NCc2ccccc2Br)c(=O)c2cc3occc3n12`, the survival is reported as 132%. Compound `O=C(NCc1ccco1)C(c1cccs1)N(C(=O)C1COc2ccccc2O1)c1cccc(O)c1` (stereo unspecified) has a survival of 63%. In the case of `CCCCNC(=O)Cn1c(=O)cc(C)c2c(C)nn(-c3ccc(CC)cc3)c21`, the survival is reported as 55%. In the case of `COc1ccccc1-c1cc2nc(C)c(CCC(=O)NCCc3cccc(C)c3)c(C)n2n1`, the survival is reported as 55%. Work on `COc1cc2ccccc2cc1C(=O)Nc1ccc2oc(-c3cccc(Cl)c3Cl)nc2c1` yielded a survival of 56%. `Cc1cccc(N2CCN(C(=O)Cc3c(C(=O)O)c(C)cn3C)CC2)c1C` was tested, and the survival was 96%. `O=C(Nc1ccccc1F)C(Cc1ccccc1)N1Cc2ccccc2C1=O` (stereo unspecified) showed a survival of 60%. `CC(=O)Nc1ccc(NC(=O)c2oc3c(c2C)-c2nn(Cc4ccccc4Cl)cc2CC3)cc1` showed a survival of 61%. In the case of `COc1ccc(OC)c(NC(=O)CSc2nc3ccccc3nc2N2CCCCC2)c1`, the survival is reported as 5% (active). `COc1ccc(CCNC(=O)c2ccc(Cn3c(=O)c4cccn4c4cccnc43)cc2)cc1OC` was tested, and the survival was 48% (active). In the case of `Cc1ccc2occ(CC(=O)Nc3ccc(S(=O)(=O)N4CCCC(C)C4)cc3)c2c1` (stereo unspecified), the survival is reported as 58%. `Cc1ccc(N(CC(=O)N2CCN(c3cccc(Cl)c3)CC2)S(=O)(=O)c2c(C)noc2C)cc1` showed a survival of 73%. For `O=C(Cn1c(=O)oc2cc(S(=O)(=O)NCc3ccccc3)ccc21)Nc1cccc(F)c1`, the survival was 78%. Work on `CCOCCOC(=O)c1ccc(NC(=O)/C=C/c2ccc(OC)c(OC)c2)cc1` yielded a survival of 137%. Work on `CCOC(=O)CN1C(=O)N(c2ccc(C)c(C)c2)S(=O)(=O)c2ccccc21` yielded a survival of 80%. `O=S1(=O)c2ccccc2N(Cc2ccccc2)c2ccccc21` gave a survival of 69%. In the case of `COc1ccccc1C(=O)Oc1c(Sc2ccccc2)c(C)nn1C(C)(C)C`, the survival is reported as 87%. `COc1ccc(NC(=O)C(C)N2CCN(C)CC2)cc1` (stereo unspecified) gave a survival of 86%. Work on `CC(=O)Nc1ccccc1OCc1cc(=O)n2c3c(sc2n1)CCCC3` yielded a survival of 120%. With `CSc1nc(NC(C)=O)nc(C)c1Br` the survival was 103%. `O=C1CCCc2cc(S(=O)(=O)N3CCCC(C(=O)Nc4ccc(F)c(Cl)c4)C3)ccc2N1` (stereo unspecified) gave a survival of 70%. With `COc1ccc(NC(=O)C2CCN(S(=O)(=O)c3c(C)noc3/C=C/c3cccs3)CC2)cc1` the survival was 90%. In the case of `Cc1[nH]c2ccccc2c1C1N2CC3(C)CN1CC(C)(C2)C3=O` (stereo unspecified), the survival is reported as 77%. `CCn1c2ccccc2c2cc(NC(=O)COc3cc(C)ccc3C)ccc21` was tested, and the survival was 29% (active). With `CCOc1cc(C2C(C(=O)Nc3ccccc3)=C(C)Nc3ncnn32)cc(Br)c1O` (stereo unspecified) the survival was 102%. Work on `Cc1ccc(S(=O)(=O)N2CCCc3cc(NC(=O)c4c(F)cccc4F)ccc32)cc1` yielded a survival of 73%. For `COc1ccc2c(c1)Cc1sc(NC(=O)c3ccccc3Br)nc1-2`, the survival was 63%. `COc1ccccc1-c1ncnn1-c1sc2c(c1C#N)CCCCC2` was tested, and the survival was -2% (active). For `CCOCCCNC(=O)C(c1ccc(OC)cc1)N(Cc1ccc2c(c1)OCO2)C(=O)c1ccccc1O` (stereo unspecified), the survival was 62%. For `Cc1ccccc1CN1C(=O)C(O)(CC(=O)c2cccc(Br)c2)c2ccccc21` (stereo unspecified), the survival was 71%. With `CC1CCN(c2ccc(NC(=O)c3cccc(Cl)c3)cc2C(=O)O)CC1` the survival was 87%. With `COc1cccc(-n2cc(C(=O)NCc3cccc(Cl)c3)c3ccccc3c2=O)c1` the survival was 58% (active). `Cc1ccc2oc(C(=O)Nc3c(C(=O)c4ccc(C)c(F)c4)oc4ccccc34)cc(=O)c2c1` showed a survival of 58%. `COc1cccc2sc(N3CCN(C(=O)CCS(=O)(=O)c4ccc(F)cc4)CC3)nc12` showed a survival of 66%. For `CC(C)c1ccc(CNC(=O)c2ccc(N3CCCC3)c(NC(=O)NCc3ccc(F)cc3)c2)cc1`, the survival was 47% (active). `O=C(c1ccccc1)N1CCCC(c2nc3c(nnn3Cc3ccc(F)cc3F)c(=O)[nH]2)C1` (stereo unspecified) showed a survival of 101%. With `O=C(Nc1ccccc1F)c1nc(S(=O)(=O)Cc2ccccc2F)ncc1Cl` the survival was -4% (active). `COc1ccc(CNC(=O)c2cnc(N3CCOCC3)c3ccccc23)cc1` showed a survival of 70%. `O=C(Cc1ccc(F)cc1)N1CCC(c2nc3c(nnn3Cc3ccc(Cl)cc3)c(=O)[nH]2)CC1` was tested, and the survival was 27% (active). For `CCCCNC(=O)c1ccc2c(c1)NC(=O)C(CS(=O)(=O)Cc1ccc(F)cc1Cl)N2` (stereo unspecified), the survival was 74%. For `CCc1ccccc1NS(=O)(=O)c1cc(Br)cc2c1N(C(=O)C1CC1)CC2`, the survival was 52% (active). For `CC(CNC(=O)C1CCN(Cc2cc3ccccc3n2Cc2ccccc2)CC1)c1ccccc1` (stereo unspecified), the survival was 47% (active). `CCOC(=O)Cn1nnnc1CN(Cc1cc2c(C)ccc(C)c2[nH]c1=O)C1CCCCC1` showed a survival of 88%. `CCc1ccc(NC(=O)C(NS(=O)(=O)c2cccs2)C(C)C)cc1` (stereo unspecified) was tested, and the survival was 55% (active). Work on `Cc1cccc(C)c1NC(=O)CN1C(=O)c2ccccc2Sc2ncccc21` yielded a survival of 88%. `Cc1nnc(SCC(=O)O)n1N` gave a survival of 114%. `O=C(NC1C2CCCC1CN(C1CC1)C2)c1ccc(Cl)cc1` (stereo unspecified) showed a survival of 84%. `COc1cccc(C(=O)N(Cc2cccnc2)c2nc3c(OC)ccc(C)c3s2)c1OC` showed a survival of 73%. For `CCC1CN(S(=O)(=O)c2cc(-c3cc(C)no3)ccc2C)c2cc(C)ccc2O1` (stereo unspecified), the survival was 52% (active). In the case of `COc1cccc(CNS(=O)(=O)c2cc(Br)cc3c2N(C(C)=O)C(C)C3)c1` (stereo unspecified), the survival is reported as 128%. `COc1cccc(CNC(=O)CCCn2ncn3c(cc4occc43)c2=O)c1OC` was tested, and the survival was 119%. `Clc1ccc(OCc2nc(-c3ccc(-n4cccc4)cc3)no2)cc1` was tested, and the survival was 163%. For `COc1ccc(-c2ccc(-c3noc(-c4cc(OC)cc(OC)c4)n3)c(OC)n2)cc1`, the survival was 45%. `Cn1nc(C(=O)NCc2ccc(Cl)cc2)c2c1-c1ccccc1SC2` showed a survival of 78%. `CS(=O)(=O)c1ncc(N(Cc2ccco2)Cc2cccs2)c(C(=O)Nc2ccccc2F)n1` was tested, and the survival was 41% (active). `COC(=O)c1ccccc1NC(=O)c1ccc2nc(CCc3ccccc3)oc2c1` was tested, and the survival was 131%. `Cn1c(NCc2ccccc2F)nc2ccccc21` was tested, and the survival was 93%. `O=C(Nc1ccc(F)cc1)c1csc2c1CCCCC2` was tested, and the survival was 63%. In the case of `CCN(CC)CCNC(=O)c1c2c(nc3ccccc13)C(=O)N(C1CCCCC1)C2`, the survival is reported as 94%. With `CCOC(=O)c1cnc(N2CCN(c3ccc(C)cc3C)CC2)c2ccccc12` the survival was 87%. With `COc1cc(OC)c(Nc2ncnc3onc(-c4cccc(Cl)c4)c23)cc1Cl` the survival was 73%. `COc1cccc(CC(=O)Nc2ccc(-c3nc4ccccc4s3)cc2Cl)c1` gave a survival of 69%. Compound `CCOC(=O)Cc1ccc(NC(=O)N2CC(C)Oc3ccc(Cl)cc32)cc1` (stereo unspecified) has a survival of 55%. With `Cc1ccc(-n2c(=O)c3sccc3n(Cc3cc(=O)n4ccccc4n3)c2=O)cc1` the survival was 63% (active). Work on `CCc1nn2c(=O)cc(COC(=O)c3ccccc3NC(=O)c3ccc(C(C)(C)C)cc3)nc2s1` yielded a survival of 91%. `COc1cccc(-c2cc(C(=O)NCc3ccccc3)no2)c1` was tested, and the survival was 45% (active). In the case of `Cc1cc(C)nc(NC(N)=NC(C)c2ccccc2)n1` (stereo unspecified), the survival is reported as 20% (active). `Cc1cccc(-c2nc3scc(CCNS(=O)(=O)c4ccc5c(c4)OCCO5)n3n2)c1` showed a survival of 85%.

— PubChem BioAssay AID463173 (ICCB-Longwood Screening Facility, Harvard Medical School, 2010)
